The values below come from PubChem BioAssay.

The source made the active and inactive calls.

Assay [1] deals with Wnt5a (protein binding on small-molecule microarray). In words: small molecules binding Wnt5a protein – biophysical, small-molecule microarray, 635/667 nm fluorescence, primary screen (AID 1142).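 Note: fluorescence read at 667 nm with signal to noise per printed feature.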 The settings on record: 635 nm fluorescence, higher = more signal.
Assay [2] in a line: ATP-based viability of Huh7 replicon cells – cell-based, CellTiter-Glo luminescence, basal, 48 h, cytotoxicity control for HCV replication inhibitor project, primary screen (AID 1143).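 Note: Huh7 hepatoma cells carrying a hepatitis C replication reporter with no stimulus; test concentration not given here.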 The settings on record: higher = more signal, called active from +8 up or from −8 down. Background: Replicon systems follow genome replication, usually without infectious particles.
Assay [3] is described as follows: basal CRE-LacZ reporter activity in PC12 – cell-based, unstimulated, primary screen (AID 1145). The following applies: no forskolin, luminescence, 4.5 h, higher = more signal, called active from +8 up or from −8 down.
Assay [4] is described as follows: forskolin-driven CRE-LacZ activity in PC12 – cell-based, CRE-LacZ reporter, forskolin-stimulated, primary screen (AID 1146).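 Note: PC12 cells with 6xCRE LacZ reporter stimulated by forskolin 10 µM; beta-galactosidase reporter signal reflecting CREB driven transcription.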 The following applies: luminescence, 4.5 h, higher = more signal, called active from +8 up or from −8 down.
Assay [5] deals with Streptavidin (Streptomyces avidinii) (UniProt P22629). The experiment in a line: compounds binding control protein streptavidin – biophysical, small-molecule microarray, 635/667 nm fluorescence, artefact control for SMM compound annotation, primary screen (AID 1147).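 Note: signal reflects streptavidin binding to arrayed compounds as a control protein.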 The following applies: higher = more signal.
Assay [6] can be described thus: probe aInhba binding on compound microarray – biochemical, small-molecule microarray, 635/667 nm fluorescence, primary screen (AID 1148).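 Note: score merges 667nm spot fluorescence with signal-to-noise for antibody binding to printed compounds.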 The settings on record: higher = more signal.
In assay [7] the target is Torsin-1A (Homo sapiens) (UniProt O14656). In words: TOR1A wild-type binding on microarray – cell lysate, small-molecule microarray, lysate, 635/667 nm, primary screen (AID 1149). The settings on record: COS7 hTOR1A-WT lysate, 635 nm fluorescence, higher = more signal.
The target is the same in assay [8]. The experiment in a line: torsin A mutant lysate binding on microarrays – cell lysate, small-molecule microarray, COS7 lysate, 635/667 nm fluorescence, primary screen (AID 1150).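 Note: score pools 667 nm emission and signal to noise measuring lysate protein binding.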 The following applies: COS7 hTOR1A mutant lysate, 635 nm fluorescence, higher = more signal.
Assay [9] has as its system Sonic hedgehog protein (Shh). In words: Sonic hedgehog microarray binding compounds – biochemical, small-molecule microarray, 635/667 nm fluorescence, primary screen (AID 1151).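 Note: Shh protein binding to compounds spotted on small-molecule microarray slides; score combines spot fluorescence intensity with signal-to-noise across triplicate slides.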 The following applies: 635 nm fluorescence, higher = more signal.
Assay [10] is described as follows: optical density shifts of acrAB sulA E. coli – strain DRC41, OD650, 48 h, E. coli filamentation inducer project, primary screen (AID 1152).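 Note: E. coli MC1000 strain DRC41 lacking acrAB efflux pump and sulA.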 The following applies: higher = more signal, called active from +8 up or from −8 down.
A short description of assay [11]: probe aLefty1 binding on compound microarray – biochemical, small-molecule microarray, 635/667 nm fluorescence, primary screen (AID 1153).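 Note: score merges spot fluorescence with signal-to-noise ratio from the scanned slide images.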 The settings on record: higher = more signal.
Assay [12] in a line: plasmodial surface anion channel blockers, osmotic lysis – cell-based, P. falciparum Indochina, OD700, 1 h, primary screen (AID 1154). The following applies: P. falciparum Indochina infected RBC osmotic lysis, higher = more signal, called active from +8 up or from −8 down.
A short description of assay [13]: plasmodial surface anion channel blockers, osmotic lysis – cell-based, P. falciparum Indochina, OD700, 2 h, primary screen (AID 1155).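 Note: lysis reports solute entry through the parasite surface anion channel PSAC.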 The following applies: P. falciparum Indochina infected erythrocytes, higher = more signal, called active from +8 up or from −8 down.
The nature of assay [14]: changes in parasitized red cell lysis, either direction – P. falciparum Indochina, OD700, 3 h, PSAC antagonist project, primary screen (AID 1156). The following applies: P. falciparum-infected erythrocytes, osmotic lysis, higher = more signal, called active from +8 up or from −8 down.
Assay [15] is described as follows: plasmodial surface anion channel blockers, osmotic lysis – cell-based, P. falciparum Indochina, OD700, 18 h, primary screen (AID 1157). The following applies: P. falciparum Indochina infected erythrocytes, osmotic lysis OD700, 18 h; higher = more signal, called active from +8 up or from −8 down.
Assay [16] in a line: S6 kinase pathway phospho-S6 level changes – cell-based, A549, cytoblot, luminescence, serum-stimulated, primary screen (AID 1158).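 Note: serum-stimulated A549 lung adenocarcinoma cells; signal is phosphorylated S6 detected by cytoblot immunostaining with HRP secondary.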 The following applies: 5 h, higher = more signal.
The target in assay [17] is NADPH oxidase 2 (Homo sapiens) (UniProt P04839). The experiment in a line: compounds shifting NOX2 Amplex Red fluorescence – cell-based, HEK293-NOX2, PMA-stimulated, NOX inhibitor project, primary screen (AID 1159). Note: test concentration not given here. The following applies: 45 min, higher = more signal, called active from +8 up or from −8 down.
Assay [18] deals with NADPH oxidase 4 (Homo sapiens) (UniProt Q9NPH5). The experiment in a line: compounds shifting NOX4 Amplex Red fluorescence – cell-based, HEK293-NOX4, tetracycline-induced, NOX inhibitor project, primary screen (AID 1160). The settings on record: HEK293-NOX4, Amplex Red H2O2 fluorescence, 45 min; higher = more signal, called active from +8 up or from −8 down.
The target of assay [19] is NADPH oxidase 5 (Homo sapiens) (UniProt Q96PH1). In words: compounds shifting NOX5 Amplex Red fluorescence – cell-based, HEK293-NOX5, NOX inhibitor project, primary screen (AID 1161). The settings on record: HEK293-NOX5, ionomycin, 45 min, higher = more signal.
The nature of assay [20]: compound effects on lung adenocarcinoma cell viability – A549, calcein-AM fluorescence, 48 h, basal, profiling panel (AID 1162). Note: test concentration not given here. The following applies: higher = more signal.

NADPH oxidase 4 (Homo sapiens), sequence (Q9NPH5 whole entry, looked up): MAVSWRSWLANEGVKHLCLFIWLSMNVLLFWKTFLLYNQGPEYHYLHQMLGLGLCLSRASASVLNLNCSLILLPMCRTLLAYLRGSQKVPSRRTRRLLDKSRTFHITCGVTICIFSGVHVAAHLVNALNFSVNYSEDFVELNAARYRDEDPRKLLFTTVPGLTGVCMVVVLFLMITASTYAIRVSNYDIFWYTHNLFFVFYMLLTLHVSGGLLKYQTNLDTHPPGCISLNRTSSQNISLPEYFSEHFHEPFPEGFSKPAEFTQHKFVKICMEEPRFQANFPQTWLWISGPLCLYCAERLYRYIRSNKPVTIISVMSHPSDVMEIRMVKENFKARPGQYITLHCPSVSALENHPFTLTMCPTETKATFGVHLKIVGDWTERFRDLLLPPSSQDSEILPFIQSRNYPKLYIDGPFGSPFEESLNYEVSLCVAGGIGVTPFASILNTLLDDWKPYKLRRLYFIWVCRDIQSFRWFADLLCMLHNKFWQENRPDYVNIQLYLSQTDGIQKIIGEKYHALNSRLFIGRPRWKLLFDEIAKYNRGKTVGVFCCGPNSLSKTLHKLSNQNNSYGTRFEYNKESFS
NADPH oxidase 5 (Homo sapiens), sequence (Q96PH1 whole entry, looked up): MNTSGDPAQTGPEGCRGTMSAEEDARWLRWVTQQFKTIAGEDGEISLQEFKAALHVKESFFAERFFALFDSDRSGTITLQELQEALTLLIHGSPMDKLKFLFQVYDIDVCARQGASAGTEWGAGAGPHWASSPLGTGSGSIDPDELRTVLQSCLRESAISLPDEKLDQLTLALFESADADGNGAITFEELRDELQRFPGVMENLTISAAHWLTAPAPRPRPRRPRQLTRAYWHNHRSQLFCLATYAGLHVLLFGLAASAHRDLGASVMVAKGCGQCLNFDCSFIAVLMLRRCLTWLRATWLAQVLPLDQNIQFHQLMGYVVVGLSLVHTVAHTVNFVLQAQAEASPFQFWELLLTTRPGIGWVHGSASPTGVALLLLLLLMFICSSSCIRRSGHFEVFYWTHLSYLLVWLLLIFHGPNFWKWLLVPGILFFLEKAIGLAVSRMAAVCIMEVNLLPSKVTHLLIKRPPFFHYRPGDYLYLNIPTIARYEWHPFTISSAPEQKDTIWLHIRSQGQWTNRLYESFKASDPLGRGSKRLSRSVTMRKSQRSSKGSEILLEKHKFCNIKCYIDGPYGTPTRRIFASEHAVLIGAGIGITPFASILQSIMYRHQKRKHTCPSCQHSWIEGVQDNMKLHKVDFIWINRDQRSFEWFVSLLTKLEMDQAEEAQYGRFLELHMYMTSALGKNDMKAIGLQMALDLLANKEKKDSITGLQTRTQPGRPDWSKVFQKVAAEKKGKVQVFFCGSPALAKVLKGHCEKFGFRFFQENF
Streptavidin (Streptomyces avidinii), sequence (P22629 whole entry, looked up): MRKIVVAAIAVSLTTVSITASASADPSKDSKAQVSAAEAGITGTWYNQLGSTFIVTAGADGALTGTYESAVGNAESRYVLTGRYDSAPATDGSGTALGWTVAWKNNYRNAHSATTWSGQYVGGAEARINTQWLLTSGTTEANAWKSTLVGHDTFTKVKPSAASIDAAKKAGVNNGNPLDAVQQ
NADPH oxidase 2 (Homo sapiens), sequence (P04839 whole entry, looked up): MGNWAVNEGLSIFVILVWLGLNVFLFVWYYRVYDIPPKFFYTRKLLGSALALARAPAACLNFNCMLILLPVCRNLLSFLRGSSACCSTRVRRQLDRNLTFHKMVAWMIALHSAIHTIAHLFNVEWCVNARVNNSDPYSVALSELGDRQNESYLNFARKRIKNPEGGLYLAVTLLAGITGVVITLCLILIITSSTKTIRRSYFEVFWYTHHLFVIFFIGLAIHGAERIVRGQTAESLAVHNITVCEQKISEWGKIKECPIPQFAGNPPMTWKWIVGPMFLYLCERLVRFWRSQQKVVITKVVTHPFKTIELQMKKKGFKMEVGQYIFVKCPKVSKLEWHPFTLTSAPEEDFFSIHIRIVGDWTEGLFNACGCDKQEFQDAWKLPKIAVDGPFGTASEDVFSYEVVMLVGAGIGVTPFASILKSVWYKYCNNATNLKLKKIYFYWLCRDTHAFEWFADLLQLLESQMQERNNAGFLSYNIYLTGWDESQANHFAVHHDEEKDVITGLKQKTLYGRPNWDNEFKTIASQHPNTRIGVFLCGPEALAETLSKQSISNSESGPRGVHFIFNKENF
Torsin-1A (Homo sapiens), sequence (O14656 whole entry, looked up): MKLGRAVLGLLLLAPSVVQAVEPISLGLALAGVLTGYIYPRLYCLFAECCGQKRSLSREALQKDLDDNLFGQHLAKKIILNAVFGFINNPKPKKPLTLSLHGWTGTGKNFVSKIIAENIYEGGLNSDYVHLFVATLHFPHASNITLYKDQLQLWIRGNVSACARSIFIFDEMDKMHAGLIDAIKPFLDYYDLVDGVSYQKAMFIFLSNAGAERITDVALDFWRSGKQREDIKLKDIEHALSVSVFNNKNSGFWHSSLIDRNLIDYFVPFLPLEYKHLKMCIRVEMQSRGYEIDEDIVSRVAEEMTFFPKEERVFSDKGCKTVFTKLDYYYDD

For `COC(=O)c1c(CC[C@@H](CO)NC(=O)Nc2ccc(OC)cc2)oc(C(=O)Cc2ccccc2)c1C(=O)OC`, the composite z-score in assay [1] was 0.0603; in assay [5], 0.652; in assay [6], -0.0531; in the assay with Torsin-1A (Homo sapiens) [7], 0.462; with Torsin-1A (Homo sapiens) [8], 0.943; in assay [9], 0.97. Moreover, in assay [11], the composite z-score was -0.147. The z-score in assay [2] was 0.566 (inactive); in [3], 9.58 (active); in assay [4] it was -0.453 (inactive); in assay [10] it was 1.7 (inactive); in assay [12], 3.06 (inactive); in assay [13] it was 1.01 (inactive). In addition, the z-score in assay [14] was 0.681 (inactive); in assay [15] it was 0.458 (inactive); in assay [16] it was -0.0632; in [17], 1.31 (inactive); in assay [18], 0.649 (inactive); in assay [19] it was -2.22. Moreover, in assay [20], the z-score is -1.27.
`CC(C)[C@@H](C(=O)O)n1cc(-c2ccccn2)nn1`: the composite z-score is -0.267 in assay [1]; 0.62 in assay [5]; 0.202 in assay [6]; 0.417 in the assay with Torsin-1A (Homo sapiens) [7]; 0.567 with Torsin-1A (Homo sapiens) [8]; 0.673 in assay [9]. In addition, in assay [11], the composite z-score was -0.0559. The z-score in assay [2] is 0.715 (inactive); in assay [3], -0.201 (inactive); in [4], 0.159 (inactive); in [10], 2.01 (inactive); in assay [12] it was -0.0828 (inactive); in assay [13], 0.0486 (inactive). Also, the z-score in [14] was 0.322 (inactive); in assay [15], 0.0401 (inactive); in assay [16], 0.0264; in assay [17], -0.847 (inactive); in assay [18], 0.242 (inactive); in assay [19] it was -0.24. Moreover, in [20], the z-score was -0.137.
With `CC(C)(C)OC(=O)CC[C@]1(C(=O)NCc2ccccc2)N=C(c2ccc(OCCCO)cc2)O[C@H]1c1ccccc1N=[N+]=[N-]`, the composite z-score in assay [1] is 1.11; in assay [5], 1.71; in assay [6] it was 0.317; in the assay with Torsin-1A (Homo sapiens) [7] it was 0.466; in the assay with Torsin-1A (Homo sapiens) [8], 0.78; in [9], 0.425. The same compound registered a composite z-score in assay [11] of 0.598. For the same compound, the z-score in assay [2] was -3.04 (inactive); in assay [3], 1.13 (inactive); in assay [4], -1.4 (inactive); in [10], 1.78 (inactive); in assay [12] it was 30.9 (active); in assay [13], 27.9 (active). Besides, the z-score is 2.08 (inactive) in [14]; 6.66 (inactive) in assay [15]; 1.55 in assay [16]; -2.28 (inactive) in [17]; -0.17 (inactive) in assay [18]; -2.3 in assay [19]. The z-score in assay [20] was 0.117.
On to `C=CCC(OC(C)=O)[C@@H]1[C@@H](N(Cc2ccc(-c3ccccc3)cc2)C(=O)c2ccc(-c3ccccc3)cc2)c2cc(OCCCO)ccc2N1C(=O)c1ccc(-c2ccccc2)cc1` (stereo not given in full), for which the composite z-score in assay [1] was 0.144; in assay [5], 0.222; in assay [6], 0.0439; with Torsin-1A (Homo sapiens) [7], 0.276; with Torsin-1A (Homo sapiens) [8], 0.0533; in assay [9], 0.107. In assay [11], the composite z-score was -0.0088. Besides, the z-score was 0.534 (inactive) in assay [2]; -0.0247 (inactive) in assay [3]; -0.426 (inactive) in [4]; 2.03 (inactive) in [10]; 0.568 (inactive) in assay [12]; 0.712 (inactive) in assay [13]. In addition, the z-score in assay [14] was -0.181 (inactive); in assay [15], 0.0154 (inactive); in assay [16] it was 0.531; in assay [17], 0.844 (inactive); in assay [18], 0.967 (inactive); in assay [19], 1.17. Further, the z-score in assay [20] is 0.444.
